The panel holds about 83,000 compounds, 20% with a hit somewhere; the sample as a whole holds those more often.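 Each cell line was grown in a 96-well plate and treated with one concentration of compound for 48 hours. Values below 10 were considered active.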 A number with no mark means an inactive call. Activity calls are given as the source filed them.

The subject of the assay is UO-31 renal. Nature of the assay: NCI-60 one-dose screen, 48 h (100 = growth as untreated, 0 = no growth, -100 = all killed). The conditions noted are these: 10 µM unless noted. As to the method: Growth inhibition of the UO-31 human tumor cell line is measured as a screen for anti-cancer activity. Cells are grown in 96 well plates and exposed to the test compound for 48 hours. Compounds are tested at a single concentration, which is 10^-5 M for most compounds. The reported endpoint is percent growth (GI% or GIPRCNT), where numbers from 0 - 100% represent growth inhibition, and numbers from -100% - 0 represent cell death. For example, a value of 40 represents 60% growth inhibition. A value of 0 means no net growth occurred over the course of the experiment. A value of -40 indicates 40% of cells at the beginning of the experiment died by the end of the experiment. A value of -100 means all cells are dead at the end of the experiment.
NCI-60 Human Tumor Cell Lines Screen was performed using the standard one-dose NCI protocol, which is described in more detail at https://dtp.cancer.gov/discovery_development/nci-60/default.htm.
Compounds with GIPRCNT values below 10 were considered active. Activity score was based on GIPRCNT using the following formula: […]
Score is 0 for GIPRCNT values of 100 or above, 50 for GIPRCNT values of 0, and 100 for GIPRCNT values of -100.
As for `CN1CCCCC1CCN1c2ccccc2Sc2ccc(Cl)cc21` (stereo not given), the growth was 30.1%. For `Cc1ccc2c(c1)n([O-])c1cc(Cl)ccc1[n+]2=O`, the growth is 88.9%. With `C/C(Cc1ccc(Cl)cc1)=C(\c1ccc(OCCN2CCCCCC2)cc1)c1ccc(OC(=O)C2CCCCC2)cc1` the figure was 40.9%.

For `CN(CC(=O)N(Cc1ccc(C2CCCCC2)cc1)c1ccc(C(=O)NO)cc1)S(=O)(=O)c1c(F)c(F)c(F)c(F)c1F`, the growth is 69.1%. Under `CCN(CC)CCC(=O)Nc1ccc(Cn2nnc3c2C(=O)c2nnn(Cc4ccc(NC(=O)CCN(CC)CC)cc4)c2C3=O)cc1` stands 99.9%; under `CC(C)(C)n1cc(-c2ccnc(NCCCNS(=O)(=O)c3cccc4ccccc34)c2)c(-c2cccc(O)c2)n1`, 44.8%; under `CCN(CC)c1ccc(/C=C/C2=[N+](C)c3ccccc3C2(C)C)cc1`, 22.1%. Take `CCN(CC)CCCC(C)NCCCNc1cccc2cccnc12` (stereo not given): the growth is 72.2%. For the compound `CN[C@@]12CC3(C=CC(=O)C=C3)O[C@]1(Cc1ccc(OC)cc1)N(C)C(=O)N2`, the growth was 76.2%. On to `CN(C)CCOc1ccc(-c2nc3ccc(-c4nc5ccc(N6CCN(C)CC6)cc5[nH]4)cc3[nH]2)cc1`, for which the growth was 103%. As to `Cc1nn(-c2ccccc2)c2nc(C)n(-c3ccc(Br)cc3)c(=O)c12`, the growth was 34.1%. For the compound `N#Cc1c(N)nc(N)nc1Nc1ccc(Br)cc1`, the growth is 65.6%. With `CCN(CC)CC(O)CNc1c2ccc([N+](=O)[O-])cc2nc2cc(OC)c(OC)cc12` (stereo not given) the figure was 4.89% (active); with `CC(=O)C1=C(O)C=C2Oc3c(C(=O)/C=C/c4cc(Cl)cc(Cl)c4)c(O)c(C)c(O)c3[C@]2(C)C1=O`, -15.1% (active). With `Cc1cc(-c2nc3ccccc3s2)ccc1NC(=O)COc1ccc(Cl)cc1`, the growth was 69%. `Oc1ccccc1/C=N/Nc1ccc2ccccc2n1`: the growth was 16.4%.

On to `CCOC(=O)CC(=O)c1c(C)cc(C)cc1C`, for which the growth is 92.9%.

On to `CCCCCCCCCCCCS(=O)CC(C)O` (stereo not given), for which the growth was 95.3%. With `CCCCN(CC)CCCCCCCCCCN1CCCc2cc(OC)ccc21` the figure was 24.4%; with `CC(C)(C)n1cc(-c2ccnc(NCCNS(=O)(=O)c3ccccc3)c2)c(-c2cccc(O)c2)n1`, 61.3%. Consider `C=C1CCC2C3(C)COC(c4ccc(SC)cc4)OC3CCC2(C)C1C/C=C1/C(=O)OCC1O` (stereo not given), for which the growth was 60.7%.

As for `Cn1c2c(Cl)c(Cl)ccc2c2ccn3c(=O)c4ccccc4nc3c21`, the growth was 70.1%. Under `Cc1nc2sc(C(=O)Nc3cccc4c3OCCO4)c(N)c2cc1C(C)O` (stereo not given) stands 44.3%; under `CN1CCN(Cc2ccc(NC(=O)c3cncc(C#Cc4cnc(N)c5cccnc45)c3)cc2C(F)(F)F)CC1`, 2.87% (active). Regarding `CCCCCCCCCCCCNC(=O)[C@H]1CSC(c2ccc(OC)c(F)c2)N1` (stereo not given in full), the growth was -99.9% (active). Under `CC/C=C\C[C@H](O)C/C=C1/C(=O)C=C[C@@H]1C/C=C\CCCC(N)=O` stands -70.8% (active); under `COc1ccc(C2CC(=O)Nc3c2c(C)nn3-c2nc3ccccc3[nH]2)cc1` (stereo not given), 34.3%.

On to `CN1CCN(Cc2ccc(NC(=O)c3[nH]ncc3Nc3ncnc4sccc34)cc2)CC1`, for which the growth was 14.8%. On to `CCCCCCCCCCNC(=O)CCl`, for which the growth was 58.1%. Turning to `Cn1c(=O)c2c(ncn2CC[N+](C)(C)C)n(C)c1=O`, the growth was 91.7%.

Turning to `CNc1cc2nc3cc(NC)c(C)cc3cc2cc1C`, the growth is 34.5%. `O=C(CN1CCN(c2cc3c(cc2F)c(=O)c(C(=O)O)cn3C2CC2)CC1)Nc1nc(-c2ccccc2)cs1`: the growth was 81.7%. Take `O=C(Nc1cccc2[nH]c(C(F)(F)F)nc12)c1ccc(Br)cc1F`: the growth was 10.9%. Take `COC(/C=C/c1ccc([N+](=O)[O-])cc1)OC`: the growth is 93.2%. For `CSc1ncnc2c1ncn2C1CCCO1` (stereo not given), the growth is 92.1%. With `COC(=O)C12C3C(=O)N(c4ccc(OC)cc4)C(=O)C3C(c3cn(-c4ccccc4)nc3C)N1[C@H](c1cn(-c3ccccc3)nc1C)[C@@H]1C(=O)N(c3ccc(OC)cc3)C(=O)[C@@H]12` (stereo not given in full), the growth was 97.1%.

`CC[C@@H](C)OC(=O)c1nn(C(C)=O)c2ccccc12`: the growth was 92.9%. Under `COc1ccc(/C=C2\N=C3SC=C(N)N3C2=O)cc1` stands -4.09% (active); under `Cc1ccc2c(c1)C(=O)/C(=C/c1ccc(OCC(=O)c3ccccc3)cc1)O2`, 85.5%.

As for `O=C(COc1cccc(/C=C2/Oc3ccccc3C2=O)c1)Nc1nccs1`, the growth is -53.2% (active).

These data come from PubChem BioAssay (NCI).
